From PubChem
HT1080NT lethal = qHTS for induction of synthetic lethality in tumor cells producing 2HG: qHTS for the HT-1080-NT fibrosarcoma cell line | HT-1080-NT fibrosarcoma viability, CellTiter-Glo ATP luminescence, 48 h | Potency, µM (top dose mostly 46.1 µM), for inactives: at the top dose activity, negative = less viability, actives largely listed as cytotoxic | 1.6% of 360,000 active;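 further: NT is the 2HG producing partner of a matched IDH1 knockdown line; potency means the concentration at half of the fitted maximal effect; 0% = DMSO-treated cells and -100% = media-only wells without cells; nearly all actives have a fitted effect of over 55% in size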
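Read-out is CellTiter-Glo luminescence after 10 minutes at room temperature, following 48 hours' compound treatment of HT-1080-NT cells (750 cells/well, RPMI, 5% FBS, 37 degrees C).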
HT1080 IDH1KD tx = qHTS for induction of synthetic lethality in tumor cells producing 2HG: qHTS for the HT-1080-IDH1KD cell line; HT-1080 IDH1 knockdown viability, ATP luminescence, 48 h; Potency, µM (titrated, usually from 46.1 µM), without a hit: at the highest dose activity, negative = toxicity, hits mostly cytotoxic; 2% of 360,000 active; AID 686971, 2013;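 further: potency means the concentration at half of the fitted maximal effect; 0% = DMSO wells and -100% = cell-free medium wells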
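After a 2 h attachment period, IDH1KD HT-1080 cells took pin-transferred compound for 48 h at 37 °C; ATP-based luminescence after 10 min room-temperature reagent incubation reported viability.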
TDP1 cell noCPT = qHTS for Inhibitors of human tyrosyl-DNA phosphodiesterase 1 (TDP1): qHTS in cells in absence of CPT; Potency, µM (series often up to 46.2 µM), inactives show top-dose activity change, negative = growth inhibition, usual class: inhibitors; 15% of 420,000 active; DT40 Tdp1-/- hTDP1 cells, no CPT, ATP luminescence, 48 h; further: potency means the concentration at half of the fitted maximal effect; nearly all actives have a fitted effect of over 55% in size
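Stably hTDP1-transfected Tdp1-null chicken DT40 cells were treated with library compounds minus camptothecin and grown for at least 48 hr at 37 °C, after which cellular ATP was quantified by luminescence.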
DT40 TDP1 CPT = qHTS for Inhibitors of human tyrosyl-DNA phosphodiesterase 1 (TDP1): qHTS in cells in presence of CPT | Potency, µM (highest dose often 46.2 µM), for the others: at the top dose activity change, negative = growth inhibition, usual class: inhibitors | 12% of 420,000 active | chicken DT40 Tdp1-/-;hTDP1 cells + 20 nM CPT, ATP luminescence, 48 h; further: potency means the concentration at half of the fitted maximal effect; nearly all actives have a fitted effect of over 55% in size
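Chicken DT40 Tdp1-/- cells stably complemented with human TDP1 were seeded at 400 cells/well in medium containing 20 nM camptothecin, exposed to pin-transferred compounds, and grown at 37 °C for at least 48 hr. Viability was read as ATP luminescence.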
IL-1B inflam inh = qHTS for Inhibitors of Inflammasome Signaling: IL-1-beta AlphaLISA Primary Screen. THP-1 LPS/ATP IL-1B secretion, AlphaLISA, 16 h; hits give low values. activity change, % at 57.5 µM. 4.7% of 360,000 active. AID 743279, 2014; in the data active means activity change below about -50%; inconclusive means mostly about -30% to -49%
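Secreted IL-1B measured by AlphaLISA bead assay after 16 h compound exposure of THP-1 cells; compounds (final up to 57.5 uM) added 1 h before LPS (250 ng/mL) and ATP (1.25 mM) stimulation; lower signal means less secretion.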
An asterisk follows results filed as active; ? = inconclusive; / = not tested or not shown; ! = a repeat was not active; [ ] = dose if it differs, or a comment. Compounds with a hit are over-represented: about 19% of the library has one in this group of screens. Unless noted, the call rests on the fitted dose curve; in most records, active means well fitted curve in the direction sought with a large enough effect; inconclusive means small, poorly fitted or top-dose-only effect, or another doubt; inactive means no such curve, though single readings can be large; an effect the other way counts as inactive or inconclusive. Unless noted, on the % scale 0 is the no-effect control and ±100 the full control effect.

SMILES	HT1080NT lethal	HT1080 IDH1KD tx	TDP1 cell noCPT	DT40 TDP1 CPT	IL-1B inflam inh
Cc1ccc(CNC(=O)Cn2c(=O)cc(C)c3c(C)nn(-c4cccc(F)c4)c32)cc1	/	/	-1.0%	1.8%	/
CC(C)C(=O)N1CCC(n2nccc2NC(=O)CCc2ccccc2)CC1	8.4%	6.6%	?	?	2.8
CCOc1ccc(NC(=O)CSC2=NCCN2)cc1	0.5%	-0.3%	-29.7%	?	-11.8
CCOc1ccccc1-n1nnc(S(=O)(=O)c2ccc(C)cc2)c1N	/	/	11.6µM*	?	/
Cc1ccc(NC(=O)CSc2nncn2N)cc1C	0.3%	4.3%	15.4%	5.8%	13.1
CSc1ccc(CNCc2c(C(=O)O)c(C)n(Cc3ccc(F)cc3Cl)c2C)cc1	/	/	-21.4%	?	/
Cn1c(=O)c2c(SCC(=O)Nc3ccccc3F)nc(-c3ccccc3F)nc2n(C)c1=O	-2.5%	-3.9%	14.6µM*	?	0.0
COc1cccc(CNC(=O)CCC2CCCN(C(=O)CCC(F)(F)F)C2)c1 (configuration not stated)	5.2%	9.2%	-26.5%	-17.7%	-3.9
COc1ccc(-c2oc3ccccc3c(=O)c2O)cc1	/	/	-0.3%	-2.9%	/
CSc1ccc(CNC(=O)Cc2ccc(NC(=O)C3=C(C)OCCS3)cc2)cc1	?	16.4µM*	2.91µM*	2.91µM*	23.1
Cc1ccc(N=Cc2c(O)n(-c3cc(Cl)ccc3N3CCOCC3)c(=O)c3ccccc23)cc1C	15.3%	6.2%	6.51µM*	7.31µM*	?
CC(C)Sc1nnc2c3ccccc3n(C)c2n1	1.8%	4.7%	?	?	/
CN(c1ccccc1)S(=O)(=O)c1ccc(Cl)c(C(=O)Nc2ccncc2)c1	-7.8%	-18.7%	16.4µM*	18.4µM*	49.8
Cc1ccc(CN(Cc2cc3cccc(C)c3[nH]c2=O)C(=S)NCCCN(C)C)cc1	-24.6%	?	?	?	-77.5*
CCC(=O)N1CCc2cc(S(=O)(=O)Nc3ccc4c(c3)OCCO4)ccc21	-14.9%	?	5.17µM*	9.2µM*	?
O=C(Nc1ccc(Cl)cc1)N(Cc1cccs1)Cc1cccs1	?	?	?	18.4µM*	-23.8
O=NN(Cc1cccnc1)C(=O)NC1CCCCC1	-19.0%	-18.5%	?	?	-8.3
N#C/C(=C(/O)c1ccc([N+](=O)[O-])s1)c1nc2ccccc2[nH]1	?	?	1.03µM*	-87.3%	-17.3
COc1ccccc1Nc1nc(-c2ccc3c(c2)NC(=O)CO3)cs1	?	?	18.4µM*	23.1µM*	?
O=C(N/N=C/c1c(O)ccc2ccccc12)c1cccnc1	?	?	1.03µM*	1.16µM*	195.0
CN1CCN(c2ccc(C(=O)c3cn(-c4ccc(F)c(Cl)c4)nn3)cc2)CC1	-6.0%	5.6%	16.4µM*	?	10.4
CCCCCCN1C[C@@H](n2cc(COC(=O)c3ccccc3)nn2)[C@H](O)C[C@@H]1c1ccc(Cl)cc1	8.8%	6.3%	20.6µM*	13µM*	-16.5
Cc1cc2ccccc2c(=O)n1CC(=O)NCc1ccco1	0.6%	3.9%	6.1%	-7.9%	0.0
CCOC(=O)c1cccc(NC(=O)c2ccc3snnc3c2)c1	/	/	18.4µM*	?	/
Cc1ccc2[nH]c(=O)c(CN(Cc3cccnc3)C(=S)NCCCN(C)C)cc2c1	-6.2%	-3.3%	-2.1%	12.4%	-13.1
CCc1nnc(N/N=C\c2ccc(OC(C)=O)c(OC)c2)n1N	?	18.4µM*	16.7%	-19.2%	-8.1
